Test results as given in PMC4336329 (PLoS ONE, 2015).
The whole screen tested about 310,000 compounds, of which about 14,000 (4.5%) showed an effect of 50% or more. Effects have a minus sign here. Only a selection was taken, and strong results are over-represented in it overall.

These molecules were tested against human ether-à-go-go-related gene (hERG) potassium channel (human, UniProt Q12809) (assay: primary screen, population patch clamp on CHO cells stably expressing hERG; higher = less effect of the substance).
Sequence of human ether-à-go-go-related gene (hERG) potassium channel (Q12809 whole entry, looked up): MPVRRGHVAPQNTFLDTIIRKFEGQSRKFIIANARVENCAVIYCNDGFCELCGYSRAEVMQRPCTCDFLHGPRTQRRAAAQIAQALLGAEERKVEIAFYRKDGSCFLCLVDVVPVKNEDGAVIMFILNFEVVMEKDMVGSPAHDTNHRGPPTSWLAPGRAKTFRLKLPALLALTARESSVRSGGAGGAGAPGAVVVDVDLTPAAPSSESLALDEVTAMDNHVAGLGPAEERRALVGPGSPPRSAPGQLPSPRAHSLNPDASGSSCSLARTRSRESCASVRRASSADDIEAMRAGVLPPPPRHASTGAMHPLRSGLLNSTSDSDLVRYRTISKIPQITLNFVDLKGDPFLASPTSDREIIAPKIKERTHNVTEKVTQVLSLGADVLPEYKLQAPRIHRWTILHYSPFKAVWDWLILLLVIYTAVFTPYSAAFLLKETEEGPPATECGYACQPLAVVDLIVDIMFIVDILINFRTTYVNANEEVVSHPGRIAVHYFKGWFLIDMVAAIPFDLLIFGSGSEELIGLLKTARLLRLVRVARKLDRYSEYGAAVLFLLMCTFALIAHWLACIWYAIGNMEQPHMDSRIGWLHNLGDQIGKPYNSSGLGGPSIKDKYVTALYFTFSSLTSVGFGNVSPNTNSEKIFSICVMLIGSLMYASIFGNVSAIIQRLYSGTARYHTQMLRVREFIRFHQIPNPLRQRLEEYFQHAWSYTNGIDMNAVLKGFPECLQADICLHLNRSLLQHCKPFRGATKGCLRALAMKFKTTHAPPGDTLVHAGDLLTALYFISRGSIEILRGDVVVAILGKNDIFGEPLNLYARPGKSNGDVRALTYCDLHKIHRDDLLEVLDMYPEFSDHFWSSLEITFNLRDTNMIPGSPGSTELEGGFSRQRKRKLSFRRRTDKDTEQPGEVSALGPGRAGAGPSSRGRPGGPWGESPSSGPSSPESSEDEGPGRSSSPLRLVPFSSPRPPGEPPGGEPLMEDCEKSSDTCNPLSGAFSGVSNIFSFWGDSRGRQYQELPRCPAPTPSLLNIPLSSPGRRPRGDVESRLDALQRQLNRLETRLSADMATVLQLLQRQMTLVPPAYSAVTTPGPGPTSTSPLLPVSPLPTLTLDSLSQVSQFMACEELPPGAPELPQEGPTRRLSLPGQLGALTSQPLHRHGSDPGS
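Also: peak tail current of the secondary pulse compared with the same well before compound.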

Row | SMILES | hERG current change (%, negative = inhibition) at 10uM [%]
1 | Cc1ccc(NC(=O)CN(C)C(=O)c2ccc(Sc3nncn3C)c([N+](=O)[O-])c2)cc1 | -40.3
2 | Cc1cc(C)nc(NC(N)=NC(C)c2ccccc2)n1 (centres unmarked) | -0.0621
3 | CCCCOC(=O)Cn1c(=N)n(CCC)c2ccccc21.Cl | -31.5
4 | CC(=O)NC(CC(=O)Nc1cccc(S(=O)(=O)N2CCCCC2)c1)c1ccccc1 (centres unmarked) | -1.76
5 | O=C(CSc1nnc(COc2ccc(Cl)cc2)o1)N1CCN(c2ccccc2)CC1 | -1.37
6 | C/C(=N/Nc1ccc(F)cc1)c1ccc(Cl)s1 | 8.69
7 | O=C(C1=NN[C@@H]2C(=O)N(Cc3ccccc3)C(=O)[C@H]12)c1ccc(F)cc1 | 7.44
8 | O=C(COc1ccccc1O)Nc1ccccc1Cl | -4.32
9 | CN(c1ccc(OCC(=O)NC2CCCC2)cc1)S(=O)(=O)c1cccs1 | -80.6
10 | O=C(c1ccc(Cl)c(S(=O)(=O)N2CCCCCC2)c1)N1CCN(c2ccc(O)cc2)CC1 | -50.4
11 | Cc1ccccc1-n1c(SCc2cc(=O)n3ccccc3n2)nc2[nH]ncc2c1=O | -35.2
12 | CCOC(=O)C1C(=O)NC(c2ccccc2)=NC1c1ccc(OC)cc1 (centres unmarked) | -12.2
13 | Cn1cc(CNCc2cnc3ccccn23)c(-c2ccc(Oc3ccccc3)cc2)n1 | -50
14 | CN1CCN(CCc2nc3cc(NC(=O)COc4ccc([N+](=O)[O-])cc4)ccc3n2C)CC1 | 16.1
15 | Cc1cc(N)ccc1NC(=O)CN1CCCC1 | 21.2
16 | CC[C@@H](CCC=C(C)C)C(=O)N(Cc1ccccc1)c1ccccc1 | 3.94
17 | CC(=O)N1CCN(C2=Nc3cccc4cccc2c34)CC1 | -46
18 | Cc1ccc(CN2CCN(Cc3ccc(OCCO)cc3)CC2CCO)o1 (centres unmarked) | 1.29
19 | Cc1nn(CCc2nn[nH]n2)c2nc(-c3ccccc3)cc(C(F)(F)F)c12 | 19.3
20 | C=CCn1c(=NC(=O)C2CCCCC2)sc2cc(NC(C)=O)ccc21 | -2.15
21 | COc1ccc(C(CNC(=O)c2ccc(-c3cccc(C(F)(F)F)c3)o2)N2CCOCC2)cc1 (centres unmarked) | -6.09
22 | Cc1cc(C)cc(C(=O)N2CCN=C2SCc2ccc([N+](=O)[O-])cc2)c1 | -23.5
23 | Cc1cc(C)cc(NC(=O)CSc2nc3c(oc4ccccc43)c(=O)n2-c2ccccc2)c1 | -11.1
24 | CCOCCCNC(=S)N1C2CCC1CC(NC(=O)NC13CC4CC(CC(C4)C1)C3)C2 (centres unmarked) | -8.16

Row | SMILES | hERG current change (%, negative = inhibition) at 10uM [%]
25 | COc1ccc(C)cc1NS(=O)(=O)c1ccc2c(c1)CCN2C(C)=O | -17.2
26 | CC1CC(C)CN(CC(O)COCCOc2ccc(Br)cc2)C1.Cl (centres unmarked) | -71.6
27 | CCOC(=O)C1(CCCc2ccccc2)CCN(C(=O)CCN2CCCCC2=O)CC1 | -62.8
28 | Cc1ccc(NC(=O)COc2ccccc2C(=O)NCc2ccccc2)cc1 | -31.1
29 | COc1ccc(CN2CCN(c3ccccc3OC)CC2)cc1OC.O=C(O)C(=O)O | -57.9
30 | CCc1nnc(NC(=O)CN2CCN(c3ccccc3F)CC2)s1.Cl | -12.9
31 | Cc1cccc(N(CC(=O)NCCC2=CCCCC2)S(C)(=O)=O)c1C | -22.8
32 | C=CCN(c1ccccc1)S(=O)(=O)c1cccc(C(=O)NCC(c2ccc(F)cc2)N2CCOCC2)c1 (centres unmarked) | -29.6
33 | CC(=O)c1ccc(S(=O)(=O)N2CCCC(N(C)CCc3ccccn3)C2)cc1 (centres unmarked) | -65.3
34 | CC1(C)CC(=O)C([N+](=O)[O-])=C(NCCCC(=O)O)C1.O | 15
35 | Cc1nonc1C(=O)N1CCCC(N2CCN(c3ccc(F)cc3)CC2)C1 (centres unmarked) | -51.8
36 | COc1ccc(Nc2nc(N)nc(CSc3nccn3C)n2)cc1 | 4.64
37 | Cc1cccc2c(CC(=O)Nc3ccccc3)noc12 | -0.38
38 | Brc1cc2c(cc1Br)OCCOCCOCCO2 | -11.5
39 | CN1CCN(c2ccc(NC(=O)COc3ccccc3Cl)cc2)CC1 | -29.2
40 | Cc1cc(C)n2[nH]c(=O)c(N=Nc3cccc(C(F)(F)F)c3)c2n1 | -23.8
41 | Cc1ccc(Nc2cc(-n3nc(C)cc3C)ncn2)c(C)c1 | -3.97
42 | O=C(CN1C(=O)C2CC=CCC2C1=O)NCC(=O)Nc1ccc(F)c(F)c1F (centres unmarked) | 7.55
43 | CCCOc1ccc(C(=O)CCC(=O)OCC(=O)Nc2ccc(Oc3ccccc3)cc2)cc1 | -13.3
44 | O=C(Nc1cccc(Cl)c1)c1nc[nH]c1C(=O)N1CCc2ccccc2C1 | -15.6
45 | COc1ccc(CN2CCC(c3nc4ccc(Cl)cc4[nH]3)CC2)cc1 | -76.3
46 | CCn1c(SC)nnc1C1CCN(CC(=O)Nc2ccccc2N2CCOCC2)CC1 | -31
47 | COc1ccc2c(c1)c(/C=C/c1cc[n+](C)cc1)cn2C.[I-] | 12.9
